An excerpt weighted towards active compounds, which were near 6.1% of everything screened.
DRD3 agonist = qHTS of D3 Dopamine Receptor Agonist: qHTS. D(3) dopamine receptor (Homo sapiens), P35462. D3R DiscoveRx beta-arrestin cells, luminescence, 90 min. max activation, %. 410,000 tested, 0.58% active; in the data active means max activation above about 30%; further: 0% is about no effect
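Cells at 1500/well, incubated overnight, then treated with pinned compounds (dopamine as control) for 90 min at 37 degrees C. DiscoveRx reagent added for 30 - 60 minutes at room temperature; luminescence read.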
ERG-DNA inh = qHTS for Small Molecule Inhibitors of the ERG Ets/DNA interaction | 370,000 tested, 0.028% active | fluorescence polarization, His-ERG Ets domain / labelled DNA | AID 624246, 2012 | Potency, µM (highest dose often 76.9 µM), inactives show top-dose FP activity, negative = inhibition, usual class: inhibitors; active means well fitted inhibition curve with a large enough effect in the polarisation, with a control signal flat; inconclusive means small, poorly fitted or top-dose-only effect, or effect the other way, or a change in a side signal; inactive means no such curve, though single readings can be large or run the other way; the % refers to the polarisation;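 further: polarization taken with two DNA probes labelled with fluorescein and Texas red; potency means the concentration at half of the fitted maximal effect; % of control where 0% means no effect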
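His-tagged ERG Ets domain (1 uM in the protein solution; 300mM KCl, 50mM Tris-HCl, 1mM EDTA, 1mM DTT, pH 7.5) received compound, then a probe mix of 5 nM fluorescein-DNA and 100nM Texas-615-DNA. Fluorescence polarization was read for both dyes.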
D1 antag = Antagonist of Human D 1 Dopamine Receptor: qHTS | D(1A) dopamine receptor (Homo sapiens), P21728 | AID 504652, 2011 | activity change, negative = inhibition, % at 10 µM | 360,000 tested, 3.2% active | HEK293 TREx D1 cells, calcium flux, dopamine EC80; hits give low values; in the data active means activity change below about -30%; further: on the % scale 0 is the no-effect control and ±100 the full control effect
Target sequence (P21728 whole entry, looked up): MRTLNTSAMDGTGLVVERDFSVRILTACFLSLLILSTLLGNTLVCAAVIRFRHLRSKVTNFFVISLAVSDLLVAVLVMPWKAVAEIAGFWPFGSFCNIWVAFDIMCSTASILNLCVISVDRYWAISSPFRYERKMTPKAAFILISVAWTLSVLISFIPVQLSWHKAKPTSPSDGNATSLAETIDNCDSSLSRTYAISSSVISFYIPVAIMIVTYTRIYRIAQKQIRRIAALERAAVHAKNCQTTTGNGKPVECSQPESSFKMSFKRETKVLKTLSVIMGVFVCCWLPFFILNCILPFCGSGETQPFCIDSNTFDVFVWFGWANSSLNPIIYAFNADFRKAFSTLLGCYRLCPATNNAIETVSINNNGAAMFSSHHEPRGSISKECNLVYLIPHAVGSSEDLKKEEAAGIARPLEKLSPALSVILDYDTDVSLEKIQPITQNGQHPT
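Compound effects on dopamine-evoked calcium signalling were measured in tetracycline-induced HEK293 Trex D1 cells. Dopamine at EC80 followed a 180 s compound pre-read, and fluorescence was tracked kinetically for 180 s more.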
D3 antag = qHTS of D3 Dopamine Receptor Antagonist: qHTS; D3R cells, DiscoveRx beta-arrestin luminescence, antagonist mode; hits give low values; 360,000 tested, 2.5% active; max response, negative = inhibition, %; in the data active means max response below about -50%; inconclusive means no clear call, values can overlap the other calls; further: on the % scale 0 is the no-effect control and ±100 the full control effect
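Cells expressing the human receptor were seeded at 1500 cells/well, incubated overnight at 37 degrees C in 5% CO2, then exposed to library compounds with dopamine controls for 90 minutes at 37 degrees C before luminescent detection.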
D1 ag = Allosteric Agonists of the Human D1 Dopamine Receptor: qHTS; AID 504660, 2011; 360,000 tested, 1% active; activation, % at 2 µM; D(1A) dopamine receptor (Homo sapiens), P21728; HEK293 T-REx D1 cells, calcium flux, agonist mode; in the data active means activation above about 30%; further: 0% is about no effect
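Inducible HEK293 T-REx D1 cells, force-coupled to calcium signalling, were plated at 4000 cells/well with tetracycline and held overnight at 30 C. After no-wash calcium dye loading, compound-evoked calcium rise over 180 s flagged agonists.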
D1 PAM = Potentiators of Human D1 Dopamine Receptor: qHTS; HEK293 TREx D1 cells, calcium flux, dopamine EC20 potentiation; potentiation, % at 10 µM; 360,000 tested, 0.036% active; in the data active means potentiation above about 30%; further: 0% is about no effect
* = called active by the depositor; ? = inconclusive; · = no result given.

SMILES | DRD3 agonist | ERG-DNA inh | D1 antag | D3 antag | D1 ag | D1 PAM
CCn1cc(C(=O)O)c(=O)c2cc(F)c(N3CCN(C)CC3)cc21 | -6 | -8% | -6 | 5 | 1 | -4
CSc1nc(N)nc2c1ncn2CC(=O)NCc1ccccc1 | 8 | -1% | · | 32 | · | ·
Cc1ccc([N+](=O)[O-])cc1S(=O)(=O)Nc1cccc(S(=O)(=O)Nc2ccccc2C(=O)O)c1 | -4 | 5% | · | -11 | · | ·
COc1ccc(CN2CCN(C(=O)c3ccco3)CC2)c(OC)c1OC | 43* | -1% | · | 9 | · | ·
O=C(C[n+]1ccccc1)N/N=C/c1ccccc1F | 5 | ? | 16 | 1 | 5 | 2
CCCCCCc1cc2cc(C(=O)OCC)c(=O)oc2cc1O | 4 | -4% | -1 | 5 | 16 | 3
COCCNC(=O)c1onc(CSc2cccc(OC)c2)c1C(=O)NCCOC | -3 | 5% | -11 | -25 | 1 | -5
OC1(C#Cc2c(-c3ccsc3)oc3ccc(N4CCOCC4)cc23)CCCCC1 | 2 | -4% | · | 62 | · | ·
Cc1cc(C)cc(NC(=S)NC2CC3CCCC(C2)N3CC(C)C)c1 (stereo unspecified) | -5 | 4% | 5 | 16 | 6 | -4
c1ccc2c(c1)CC(N1CCCCC1)c1ccccc1S2 (stereo unspecified) | -3 | -9% | · | -1 | · | ·
CCOC(=O)C1(Nc2nccs2)Sc2ccccc2NC1=O (stereo unspecified) | -2 | 1% | -34* | 13 | 5 | -6
CCC(C)c1nc2c(c(N3CCC3=O)c1-c1ccccc1)CCCC2 (stereo unspecified) | 62* | 12% | · | 0 | · | ·
COc1cc(CN2CCCC(C(=O)c3ccc(C(C)(C)C)cc3)C2)cc(OC)c1O (stereo unspecified) | -22 | 4% | 33 | -59* | 4 | -3
O=c1[nH]c2cccnc2n1Cc1ccco1 | -22 | -2% | -43* | -24 | -2 | -5
Cc1ccc(OC(C)C(=O)Nc2cc(C)on2)cc1 (stereo unspecified) | 3 | 3% | 8 | -5 | 0 | -2
CCCNC(=O)c1cnn2c(C(F)F)cc(-c3ccccc3)nc12 | 2 | 3% | -6 | · | 2 | -4
COc1ccc(-c2nc(-c3cccc(C)c3)no2)cc1OC | 65* | 2% | -3 | 22 | 1 | 5
CCC(C)NC(=O)C1c2ccccc2C(=O)N1Cc1cc(OC)ccc1OC (stereo unspecified) | 1 | -15% | -2 | -7 | 1 | -2
O=C(O)CCc1nn2cc(-c3ccccc3)nc2[nH]c1=O | 6 | -12% | -79* | 0 | 1 | -5
COC(=O)CCC(=O)c1ccc(OC)c(Cl)c1 | · | · | -34* | · | 3 | -6
CCCn1c(SCC(N)=O)nnc1-c1ccco1 | 1 | -9% | -55* | 12 | 1 | -1
COc1cc(/C=C2/NC(=O)NC2=O)ccc1OCC(=O)Nc1ccc(F)cc1 | 2 | -5% | -71* | -7 | 4 | -10
O=C(NC1CCCc2ccccc21)C1CCC(CNS(=O)(=O)c2cccc3nsnc23)CC1 (stereo unspecified) | -5 | -5% | 17 | -22 | 0 | 0
CCOC(=O)[C@]12CCC=C1N(Cc1cccc3ccccc13)C(=O)[C@H](CC(=O)NCc1cccs1)C2 | -11 | · | · | -19 | · | ·
CN(CCOC(=O)c1ccc2c(c1)OCCO2)Cc1ccccc1 | 0 | 2% | 12 | -79* | 5 | 4

Bioassay records (PubChem BioAssay)
